Structures can show the parent of a compound that is named as a salt.

This assay relates to OCI-AML2. Briefly: cell viability relative to vehicle control; higher = less cytotoxic. As to conditions: 10 µM; SRSF2 genotype: P95H/wt. An outline of the steps: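 Screening covered the Selleck bioactive, kinase and epigenetic probe libraries, less identity-inconsistent compounds, on CRISPR-edited mutant clones and isogenic wild-type clones of four leukaemia lines. Cells, at 2000 per well in 50 µL medium, received a single 10 µM acoustically dispensed dose. After 48 h the supernatant was removed and CellTiter-Glo luminescence was read. Viability was analysed in Genedata Screener as percent of the on-plate vehicle control.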
For orientation: cell viability means a read-out of living cells in per cent, often relative to untreated cells. Consider `COC(=O)c1ccc(O)c(C(=O)OC)c1` [Dimetghyl 4-Hydroxyisophthalate], for which the cell viability amounted to 90%.

As for `CN1CCN(c2cccc(Nc3nc4c(-c5ccc(S(C)(=O)=O)cc5)cccn4n3)c2)CC1`, the cell viability was determined as 11.9%. With `NS(=O)(=O)c1cc2c(cc1Cl)NC(C(Cl)Cl)NS2(=O)=O` (centres undefined) [Trichlormethiazide (Achletin)] the figure was 112%; with `Nc1[nH]cnc2ncnc1-2` [Adenine hydrochloride], 114%; with `Nc1ccc(C(=O)O)c(O)c1` [Sodium 4-Aminosalicylate], 86.3%. To `O=c1c(-c2ccc(O)cc2)coc2cc(O[C@@H]3O[C@H](CO)[C@@H](O)[C@H](O)[C@H]3O)cc(O)c12` [Genistin (Genistoside)] belongs 92.1%; to `CC(C)=CCC[C@](C)(O[C@@H]1O[C@H](CO[C@@H]2OC[C@H](O)[C@H](O)[C@H]2O)[C@@H](O)[C@H](O)[C@H]1O)[C@H]1CC[C@]2(C)[C@@H]1[C@H](O)C[C@@H]1[C@@]3(C)CC[C@H](O[C@@H]4O[C@H](CO)[C@@H](O)[C@H](O)[C@H]4O[C@@H]4O[C@H](CO)[C@@H](O)[C@H](O)[C@H]4O)C(C)(C)[C@@H]3CC[C@]12C` [Ginsenoside Rb2], 83.2%; to `COc1ccc(COc2ccc(Cc3cnc(N)nc3N)cc2OC)cc1`, 66%. To `CCN(CC)CCCC(C)Nc1c2ccc(Cl)cc2nc2ccc(OC)cc12` (centres undefined) [Quinacrine Dihydrochloride Dihydrate] belongs 0.59%.

As to `Cc1c(-c2ccnn2C)cc(C(=O)NCc2ccc(S(C)(=O)=O)cn2)c(=O)n1-c1cccc(C(F)(F)F)c1`, the cell viability was determined as 107%.

Turning to `O=C(O)Cc1ccc2c(c1)C(=O)c1ccccc1CO2` [Isoxepac], the cell viability turned out to be 105%.

For `CC1(C)S[C@@H]2[C@H](NC(=O)Cc3ccccc3)C(=O)N2[C@H]1C(=O)O` [Penicillin G Sodium], the cell viability was 91.9%. Turning to `O=[N+]([O-])c1ccc(Sc2cccc[n+]2[O-])c2nonc12`, the cell viability came out at 0.28%. To `COC(=O)c1cc(OC)c2c(c1-c1c(C(=O)OC)cc(OC)c3c1OCO3)OCO2` [Bifendate] belongs 106%; to `N#Cc1ccc(-c2c(-c3ncn[nH]3)sc(N3CCOCC3)c2C#N)c(F)c1`, 9.07%. With `Cc1ncc(CCCN(C)C)cc1Nc1ncc2c(n1)-c1ccc(C(F)(F)F)cc1NC(=S)C2` the figure was 16.3%. For `Nc1ccccc1NC(=O)c1cnccn1`, the cell viability was found to be 81.3%.

In the case of `N[C@@H]1CCCN(c2c(/C=C3\SC(=O)NC3=O)cccc2-c2ccccc2)C1`, the cell viability is 78.6%. As to `O=C(O)CCCC[C@@H]1CCSS1` (racemic) [Thioctic acid], the cell viability was 97.1%. With `COc1cn(-c2ccc(-n3cccn3)cc2F)nc(-c2ccnn2-c2ccccc2)c1=O` the figure was 106%; with `COc1ccc(S(=O)(=O)N(CCO)c2ccccc2CN(C)C/C=C/c2ccc(Cl)cc2)cc1` [KN-93 Phosphate], 35.6%. With `CC(C)OC(=O)C(C)(C)Oc1ccc(C(=O)c2ccc(Cl)cc2)cc1` [Fenofibrate (Tricor, Trilipix)] the figure was 67.1%; with `Cc1cc2c3c([n+](C)c4ccc(F)cc4c3c1)-c1cc(F)ccc1N2C` [RHPS 4 methosulfate], 0.13%; with `COc1cc(Nc2ncc(F)c(Nc3ccc4c(n3)NC(=O)C(C)(C)O4)n2)cc(OC)c1OC`, 41.2%. With `COc1cc2ncnc(Nc3ccc(Oc4ccccc4)cc3C)c2cc1OC` the figure was 45.6%; with `Cn1cc(-c2ccc(S(=O)(=O)n3ccc(/C=C/C(=O)Nc4ccccc4N)c3)cc2)cn1`, 8.31%; with `Cn1cc(CNCC2CCN(c3ncc(C(=O)NO)cn3)CC2)c2ccccc21`, 1.8%.

Regarding `N[C@@H]1CN(c2c(F)cc3c(=O)c(C(=O)O)cn([C@@H]4C[C@@H]4F)c3c2Cl)CC12CC2` [Sitafloxacin hydrate], the cell viability came out at 102%. To `COC(=O)C1=C(C)NC(C)=C(C(=O)OC(C)C)C1c1cccc2nonc12` (centres undefined) [Isradipine (Dynacirc)] belongs 93.2%. To `O=C(Nc1nccs1)C(c1cc(F)ccc1O)N1Cc2ccccc2C1=O` (centres undefined) belongs 93.9%; to `Nc1cc(F)ccc1NC(=O)/C=C/c1cnn(C/C=C/c2ccccc2)c1`, 104%; to `C=C1[C@H](O)C[C@H]2[C@@H](/C=C(\C)C(=O)[C@@]3(O)C[C@H](C)[C@H](O)[C@@H]3[C@H]1O)C2(C)C`, 93.9%.

Regarding `O=C(Nc1cccc(C(F)(F)F)c1)Nc1cc(S(=O)(=O)NC2CC2)ccc1-c1ccsc1`, the cell viability was 86.6%. With `CC(C)(NS(=O)(=O)c1ccc2c(Cl)cnc(N=C(N)N)c2c1)C(=O)O` the figure was 99.1%.

The values above are taken from the supplement of paper PMC10981050.
